# This excerpt belongs to a sample that is enriched for hits.
# PglD DTNB = inhibitors of Campylobacter jejuni PglD acetyltransferase. inhibition, % at 12.5 µM. purified PglD enzyme, DTNB colorimetric CoA detection. AID 602405. 360,000 compounds, 0.098% hits; in the data active means inhibition above about 16%, passing the limit was not always enough; inconclusive means no clear call, values can overlap the other calls
# DENV2 CPE rescue = protects cells from dengue virus 2 cytopathic effect. DENV2-infected cells, cytopathic effect rescue, plate reader. CPE inhibition, % at 9.99 µM. 350,000 compounds, 1.7% hits. AID 651640; in the data active means CPE inhibition above about 20%, passing the limit was not always enough; inconclusive means no clear call, values can overlap the other calls; tested in BHK-21 cells;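 further: 0% = median of neutral control wells and 100% = median of positive control wells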
# Glyco luc inh = blocks N-linked glycosylation in D54 reporter cells; D54 ERlucT glycosylation luciferase reporter, 24 h; percent of 100 nM tunicamycin response; reporter increase, % at 12.5 µM; 360,000 compounds, 0.23% hits; AID 588692;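 active means mean luciferase reporter signal, scaled so untreated is 0 and the glycosylation-blocking control 100, at or above a set limit in every replicate; inconclusive means mean reaches the limit but not every replicate does; inactive means mean below the limit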;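 further: luciferase carries N-glycosylation sites so blocking glycosylation raises the light; 0% = median of neutral control wells and 100% = median of 100 nM tunicamycin wells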
# Rtt109 Vps75 = blocks Candida albicans Rtt109/Vps75 acetyltransferase activity | Q5AAJ8 | purified Rtt109/Vps75, ThioGlo CoA-SH fluorescence, 4 h | inhibition, % at 34.9 µM | 330,000 compounds, 0.16% hits | AID 540336;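 active means inhibition of at least 50% in every replicate; inconclusive means best replicate reaches 50% inhibition but some replicates fall short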
# Target sequence (Q5AAJ8 whole entry, looked up): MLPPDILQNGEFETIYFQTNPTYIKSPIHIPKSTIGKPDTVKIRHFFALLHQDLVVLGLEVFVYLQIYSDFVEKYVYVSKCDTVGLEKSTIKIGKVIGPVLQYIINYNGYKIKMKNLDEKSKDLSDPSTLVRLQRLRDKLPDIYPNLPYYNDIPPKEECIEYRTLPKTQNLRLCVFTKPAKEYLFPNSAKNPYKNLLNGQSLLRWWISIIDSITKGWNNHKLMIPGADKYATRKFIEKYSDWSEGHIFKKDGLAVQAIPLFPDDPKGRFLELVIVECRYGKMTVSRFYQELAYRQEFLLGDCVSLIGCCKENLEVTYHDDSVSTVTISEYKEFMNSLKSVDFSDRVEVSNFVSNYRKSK
# Active calls of the source: *; i = inactive; u = inconclusive; x = not tested or not shown; ! = a repeat was not active.
SMILES,PglD DTNB,DENV2 CPE rescue,Glyco luc inh,Rtt109 Vps75
Cc1ccc(S(=O)(=O)N(C)C[C@@H]2OCCCC[C@H](C)Oc3ccc(NC(=O)c4ccncc4)cc3C(=O)N([C@H](C)CO)C[C@H]2C)cc1,-5.1,-0.9,x,x
CCC(=O)N1CC2(C1)CN(S(C)(=O)=O)[C@@H](CO)c1c2c2ccc(OC)cc2n1C,x,-4.6,x,x
Cc1[nH]c(C)c(C(=O)/C=C/c2ccc([N+](=O)[O-])cc2)c1C,-2.3,-1.4,42.1*,-0.5
COc1cccc(S(=O)(=O)Nc2ccc3c(c2)C(=O)N(C)C[C@H](OC)[C@H](C)CN[C@@H](C)CO3)c1,-2.9,20.1*!,x,x
O=C(Nc1cccc(Cl)c1)N[C@@H]1CC[C@@H](CCNC(=O)C2CCC2)O[C@@H]1CO,1.0,4.6,x,x
Cc1ccc(NC(=O)CSC(C)C(=O)OCC(=O)N2CCN(C(=O)c3ccco3)CC2)cc1 (centres undefined),1.7,85.9*,-1.0,-3.8
Cc1ccc(Nc2c(-c3ccco3)nc3ccccn23)cc1,-1.1,75.2*,-1.3,-7.7
Cc1ccc(S(=O)(=O)Nc2ccc3c(c2)CC(=O)N([C@H](C)CO)C[C@@H](C)[C@@H](CN(C)C(=O)Nc2ccc(F)cc2)O3)cc1,-1.1,24.8*,x,x
O=C(N[C@H]1CC[C@H](CCNS(=O)(=O)c2ccc(Cl)cc2)O[C@H]1CO)c1ccccn1,5.3,59.7*,x,x
CCC(=O)N1[C@H](CO)[C@H](c2ccccc2)C12CN(C(=O)Nc1ccccc1F)C2,x,27.1*,x,x
CC(C)NC(=O)Nc1cccc2c1O[C@H](CN(C)C(=O)Nc1ccccc1)[C@@H](C)CN([C@@H](C)CO)C2=O,2.7,47.5*,x,x
C[C@@H]1CN([C@@H](C)CO)C(=O)Cc2cc(NC(=O)c3ccncc3)ccc2O[C@@H]1CN(C)CC1CC1,1.6,1.5,x,x
Oc1c(N=Nc2nn[nH]n2)ccc2ccccc12,x,68.7*,4.6,x
CSc1ccc(/C=C/C(=O)OCC(=O)N2CCN(S(=O)(=O)c3ccc(C)cc3C)CC2)cc1,-5.2,24.7*,-2.0,-5.9
CN(C)S(=O)(=O)c1cccc(C(=O)Nc2ccccc2C(=O)NC2CC2)c1,-0.7,54.1*,0.3,5.6
COc1ccc(-c2cc(N)n(S(=O)(=O)c3ccc(C)cc3)n2)c(OC)c1,x,21.5*,-3.0,9.5
COc1cccc(C2NC(=S)NC(C)=C2C(C)=O)c1 (centres undefined),x,57.4*,x,x
CN(C)C(=O)c1cccc(-c2ccc3c(c2)[C@H]2[C@H](CCN2C(=O)c2cccnc2)[C@@H](CO)N3)c1,1.3,31.1*,x,x
COc1ccc(NC(=O)N(C)C[C@H]2Oc3ccc(NC(=O)Cn4cnnn4)cc3CC(=O)N([C@@H](C)CO)C[C@@H]2C)cc1,-2.5,56.3*,x,x
COc1ccc(-n2c(SCC(=O)N3CCOCC3)nc(O)cc2=O)cc1,5.0,14.2,1.8,1.0
CNc1cncc(-c2cccc(NS(C)(=O)=O)c2)n1,0.2,3.3,-3.3,x
C/C=C/c1ccc([C@H]2[C@H](CO)N3C(=O)CN(Cc4ccccc4)C[C@@H]23)cc1,x,-1.3,x,x
O=C(Cc1ccccn1)NCC[C@H]1CC[C@H](NS(=O)(=O)c2ccccc2)[C@H](CO)O1,-1.4,-3.8,x,x
O=C(Nc1ccccc1)N1CC(=O)N2[C@H](C1)[C@H](c1ccc(C#Cc3cccnc3)cc1)[C@@H]2CO,x,13.7,x,x
C/C=C/c1ccc([C@H]2[C@@H](CO)N(C(=O)CC)C23CN(C(=O)c2ccccc2)C3)cc1,x,29.3*,x,x
SMILES,PglD DTNB,DENV2 CPE rescue,Glyco luc inh,Rtt109 Vps75
Cc1ccc(S(=O)(=O)N(C)C[C@@H]2OCc3cn(nn3)CCCC(=O)N([C@@H](C)CO)C[C@@H]2C)cc1,-1.5,-2.2,x,x
CC(C)C#Cc1ccc([C@H]2[C@H](C#N)N(C(=O)C3CCC3)[C@H]2CO)cc1,-2.6,57.1*,x,x
C/C=C/c1cnc2c(c1)C(=O)N([C@H](C)CO)C[C@H](C)[C@H](CN(C)S(=O)(=O)c1ccccc1)O2,0.8,79.5*,x,x
CO[C@@H]1CN(C)C(=O)c2ccc(NC(=O)Nc3ccccc3)cc2OC[C@@H](C)N(C(C)=O)C[C@H]1C,x,25.9*,x,x
COc1ccccc1NC(=O)N1C[C@@H]2[C@H](c3ccccc31)[C@H](CO)N2C(C)=O,-1.0,-10.3,x,x
COc1ccc(NC(=O)N(C)C[C@@H]2Oc3c(NC(=O)NC(C)C)cccc3C(=O)N([C@H](C)CO)C[C@@H]2C)cc1,-1.7,-7.9,x,x
CCCC(=O)Nc1ccc2c(c1)C(=O)N(C)[C@H]1CC[C@H](CC(=O)Nc3ccccc3)O[C@@H]1CO2,-2.6,-3.5,x,x
CC(C)NC(=O)N1CCCCN2[C@H](CO)[C@@H](c3ccc(C#CC4CC4)cc3)[C@H]2C1,5.6,38.8*,x,x
COc1cc(NC(=O)C(Cc2ccccc2)n2cccc2)cc(OC)c1 (centres undefined),x,-0.2,-1.9,51.9*
COc1ccc(C2CC(C)(c3ccc(OC)cc3)Nc3ccccc3N2)cc1 (centres undefined),0.6,-6.6,3.3,30.2
CCc1ccc(CNC(=O)Cc2ccc(NC(=O)C3=C(C)OCCS3)cc2)cc1,0.4,2.8,30.9*,-8.2
C[C@H](CO)N1C[C@H](C)[C@@H](CN(C)Cc2ccc(Cl)c(Cl)c2)Oc2c(NC(=O)CCC(F)(F)F)cccc2C1=O,2.2,22.4*,-4.6,4.4
C[C@@H]1CN([C@H](C)CO)C(=O)Cc2cc(NC(=O)CCC(F)(F)F)ccc2O[C@@H]1CN(C)S(=O)(=O)c1ccc(F)cc1,0.0,1.6,x,x
COc1ccc(CN(C)C[C@@H]2Oc3c(NC(=O)c4ccc(-c5nccs5)cc4)cccc3C(=O)N([C@@H](C)CO)C[C@H]2C)cc1,-1.1,4.9,x,x
Cc1noc(C)c1NC(=O)N[C@H]1CC[C@H](CCNC(=O)C2CC2)O[C@H]1CO,-2.8,6.4,x,x
O=C(NCc1ccccc1)[C@@]1(CCS(=O)(=O)c2ccccc2)COC(c2ccc(OCCCO)cc2)=N1,-2.6,-15.3,x,x
Cc1noc(C)c1S(=O)(=O)Nc1ccc2c(c1)C(=O)N([C@H](C)CO)C[C@@H](C)[C@@H](CN(C)C(=O)NC(C)C)OCCCC[C@H](C)O2,0.3,-10.5,x,x
O=S(=O)(c1cccc(F)c1)N1CC[C@@H]2[C@@H](CO)Nc3ccc(C#Cc4cccc(F)c4)cc3[C@@H]21,1.9,22.8*,x,x
C[C@H]1CN([C@@H](C)CO)C(=O)c2cc(NC(=O)CCCN(C)C)ccc2O[C@H]1CN(C)C,0.2,2.0,x,x
C[C@H](CO)N1C[C@H](C)[C@H](CN(C)Cc2ccncc2)Oc2ncc(/C=C/c3ccccc3)cc2C1=O,-0.6,23.1*,x,x
C[C@@H]1CN([C@@H](C)CO)C(=O)c2cc(-c3ccccc3)cnc2O[C@@H]1CN(C)C(=O)C1CCCCC1,-1.0,12.2,x,x
CCCNC(=O)[C@@H]1[C@@H](CO)[C@@H]2Cn3c(cccc3=O)[C@@H]2N1C(=O)C1CC1,x,-1.9,x,x
O=C(C[C@@H]1CC[C@H](NC(=O)Nc2ccc3c(c2)OCO3)[C@H](CO)O1)NCc1ccc(F)cc1,1.3,-2.9,x,x
C[C@@H]1CN([C@H](C)CO)C(=O)Cc2cc(NC(=O)CCN3CCOCC3)ccc2O[C@H]1CN(C)Cc1ccc(-c2ccccc2)cc1,x,-2.0,x,x
COc1ccc(OC)c(/C=C/C(=O)Nc2ccc3c(c2)CCC3)c1,7.8,23.3*,1.9,40.6
O=C(NC[C@@H]1N[C@@H](CO)[C@@H]1c1ccccc1)c1ccccc1F,3.1,29.2*,x,x
CC(=O)NC[C@H]1[C@@H](c2ccc(-c3cccc(F)c3)cc2)[C@@H](CO)N1C(C)=O,3.7,5.7,x,x

# High-throughput results (PubChem)
